Experimental findings from PubChem BioAssay (Tox21) are described below.

The structures appear in SMILES notation. A number with no mark means an inactive call. Where a call stands in place of a potency, no number is given. Calls of active or inactive are those of the source. Calls come from the whole dose curve; as a rule, active = well fitted curve in the direction sought with a large enough effect in the repeat runs; inconclusive = weak or mixed curves; inactive = flat fitted curve, though single readings scatter. Starred links: 1 amine or outer side, 2 acyl side, 3 side chain; linkers in the order of their positions; H or OH if unused. Positions of bridges follow the written chain, without caps; N, C: chain ends. Non-standard residues stand in square brackets, D forms with d. Residues, ends and D or L forms follow the SMILES beside them. Chains are numbered I, II in the order given. Actinocin(9to1) = Cc1c2oc3c(C)ccc(C(=O)[*:1])c3nc-2c(C(=O)[*:2])c(N)c1=O; NMeV = CN[C@H](C(=O)O)C(C)C; Sar = CNCC(=O)O

This test in a line: qHTS assay to test for compound auto fluorescence at 460 nm (blue) in HEK293 cells (AID 720678). The note with it: blue autofluorescence 405/460 nm; series mostly up to 91.3 µM; fluorescence, % of triamterene: at the top concentration. The text has this: National Center for Advancing Translational Sciences [NCATS]
NIH Chemical Genomics Center [NCGC]
U.S. Environmental Protection Agency [EPA]
National Institutes of Environmental Health Sciences [NIEHS]
National Toxicology Program [NTP]
U.S. Food and Drug Administration [FDA]
Compound auto fluorescence often interferes with screening of the compound library against various biological targets and signaling pathways. Some of these compounds may have fluorophoric properties. Such properties may interfere with the assay outputs resulting in false positives and/or negatives. To decrease such complications and ensure the compound activities are relevant in terms of biological response, the Tox21 10K compound library was screened for auto fluorescence.
From the fluorophores used as reporter signals in our screening assays, the auto fluorescence equivalencies of compounds against three fluorophores have been evaluated: Triamterene, Fluorescein and Rose Bengal sodium for blue, green and red fluorescence, respectively. The fluorescence intensities were measured using Excitation/Emission wavelengths at 405/460nm, 485/535nm and 540/590nm for blue, green and red labels, respectively. This assay includes the blue fluorescence data.
Tox21 Assay Protocol Summary:
2,000 HEK293 cells in 5 uL of culture medium containing 10% dialyzed FBS per well were dispensed into black wall/clear bottom 1536-well plates using a Multidrop Combi Dispenser (Thermo Scientific). The assay plates were incubated for 4-5 hr at 37C to allow cell attachment to the well bottom, followed by the transfer of 23 nL compound or DMSO vehicle by a pintool work station (Kalypsys, San Diego, CA). After the assay plates were incubated overnight at 37C and 5% CO2, fluorescence intensities in the assay plates were measured by an Envision (PerkinElmer, Shelton, CT) plate reader using three labels for measuring blue, green and red fluorescence at […] 460, 535 and 590nm respectively.
On the technique in general: In qHTS, concentration-response curves come from the screen itself.
For the molecule `CCOc1ccc2c(c1)C(C)=CC(C)(C)N2`, the Potency entry was “inactive”. The same measure, in the same setting: the value for `Cc1ccnc2c1NC(=O)c1cccnc1N2C1CC1` was “inactive”. For the molecule `O=C(O)CCc1ccccc1`, the “fluorescence, % of triamterene” value is -0.0711%. Same read-out and setting: the result for `NC12CC3CC(CC(C3)C1)C2` reads 0.0294% [at 46 µM]. Regarding `CC(COc1ccccc1)N(CCCl)Cc1ccccc1` (stereo not given), the Potency result was “inactive”. Turning to `c1ccc2c(c1)CCCC2C1=NCCN1` (stereo not given), the “fluorescence, % of triamterene” value was 0.0451% [at 46 µM].

In the case of `CCCCC/C=C/CC1CC(=O)OC1=O` (stereo not given), the “fluorescence, % of triamterene” value is 0.0254%. Turning to `Cc1occc(=O)c1OC(=O)C(C)C`, the “fluorescence, % of triamterene” value is -0.116%. As for `CCOc1ccccc1C(N)=O`, the Potency result is “inactive”. The same measure, in the same setting: the value for `CC(C)(c1ccccc1)c1ccc(Nc2ccc(C(C)(C)c3ccccc3)cc2)cc1` was “inactive”; that for `c1ccc2c(c1)-c1cccc3c1c-2cc1ccccc13` was “inactive”. For `CCN(CC)C(=S)SSC(=S)N(CC)CC`, the Potency entry is “inactive”.

Take `COc1ccc(CCN(C)CCCC(C#N)(c2ccc(OC)c(OC)c2)C(C)C)cc1OC` (stereo not given): the Potency entry was “inactive”.

`CCN1CCCC1CNC(=O)c1cc(S(=O)(=O)CC)c(N)cc1OC` (stereo not given): the “fluorescence, % of triamterene” value is 0.151% [at 46 µM]. With `Cc1cc(C2(c3cc(C)c(O)cc3C)OS(=O)(=O)c3ccccc32)c(C)cc1O`, the Potency result was “inactive”. On to `CC(C)(C)c1cc(C(C)(C)C)c(O)c(C(C)(C)C)c1`, for which the Potency entry was “inactive”. As to `Cc1cc(Cc2cc(C)cc(C(C)(C)C)c2O)c(O)c(C(C)(C)C)c1`, the Potency result is “inactive”. Take `CCCCN(CCO)CCCC`: the “fluorescence, % of triamterene” value was -0.0042% [at 95.7 µM]. On the same count and under the same terms, the result for `CC(=O)OCC1=C(C(=O)O)N2C(=O)[C@@H](NC(=O)Cc3cccs3)[C@H]2SC1` reads 2.06% [at 46 µM]. In the case of `Cc1cc(OCCOCC[N+](C)(C)Cc2ccccc2)ccc1C(C)(C)CC(C)(C)C`, the Potency result is “inactive”. With `CNC1(C)C2CCC(C2)C1(C)C` (stereo not given), the “fluorescence, % of triamterene” value is 0.0002% [at 46 µM]. `CCn1cc(C(=O)O)c(=O)c2cc(F)c(N3CCNC(C)C3)c(F)c21` (stereo not given): the Potency result is “inactive”. Regarding `CCC[C@H](N[C@@H](C)C(=O)N1[C@H](C(=O)O)C[C@@H]2CCCC[C@@H]21)C(=O)OCC`, the “fluorescence, % of triamterene” value is 0.163% [at 46 µM]. In the case of `CC1=C(C=O)C(C)(C)CC=C1`, the “fluorescence, % of triamterene” value was 0.158% [at 95.7 µM]. On to `Cc1c2oc3c(C)ccc(C(=O)N[C@@H]4C(=O)N[C@H](C(C)C)C(=O)N5CCC[C@H]5C(=O)N(C)CC(=O)N(C)[C@@H](C(C)C)C(=O)O[C@@H]4C)c3nc-2c(C(=O)N[C@@H]2C(=O)N[C@H](C(C)C)C(=O)N3CCC[C@H]3C(=O)N(C)CC(=O)N(C)[C@@H](C(C)C)C(=O)O[C@@H]2C)c(N)c1=O` (I: T[dV]P[Sar][NMeV] / II: T[dV]P[Sar][NMeV]; ester I:1-I:C, II:1-II:C; linker I:N-II:N via Actinocin(9to1)), for which the Potency result was “inactive”. Take `CO[Si](OC)(OC)c1ccccc1`: the “fluorescence, % of triamterene” value is 0.0859%.

For `O=C(Nc1ccccc1SSc1ccccc1NC(=O)c1ccccc1)c1ccccc1`, the Potency entry is “inactive”. On to `C/C=C/c1ccc(OCC)c(O)c1`, for which the “fluorescence, % of triamterene” value is -0.0345%. With `CC(C)(O)CCC(C)(C)O`, the “fluorescence, % of triamterene” value is -0.217% [at 95.7 µM].

Take `Oc1c(Cl)cc(Cl)cc1Sc1cc(Cl)cc(Cl)c1O`: the Potency entry was “inactive”. For `CCCNC(C)C(=O)Nc1ccccc1C` (stereo not given), the “fluorescence, % of triamterene” value is 0.0829% [at 46 µM]. With `O`, the Potency entry was “inactive”. The same measure, in the same setting: the result for `Oc1ccc(Cl)cc1Cc1cc(Cl)ccc1O` reads “inactive”; that for `CCN(CC)CCOc1ccc(/C(=C(\Cl)c2ccccc2)c2ccccc2)cc1`, “inactive”; that for `COC(=O)c1cccc(C(=O)OC)c1`, “inactive”. For the molecule `CCC(C)(Oc1ccc(C2(c3ccc(OC(C)(CC)C(=O)O)cc3)CCCCC2)cc1)C(=O)O` (stereo not given), the “fluorescence, % of triamterene” value was -0.114% [at 46 µM]. The same measure, in the same setting: the value for `CC(C)C(=O)c1c(C(C)C)nn2ccccc12` was -0.109% [at 46 µM].

`CC[C@]1(O)C[C@@H]2CN(CCc3c([nH]c4ccccc34)[C@@](C(=O)OC)(c3cc4c(cc3OC)N(C)[C@H]3[C@@](O)(C(=O)OC)[C@H](OC(C)=O)[C@]5(CC)C=CCN6CC[C@]43[C@@H]65)C2)C1`: the Potency entry is “inactive”. `CN(C)c1ccc(C(=C2C=CC(=[N+](C)C)C=C2)c2ccccc2)cc1`: the Potency entry was “inactive”. As to `c1cc(C(c2ccc(OCC3CO3)cc2)C(c2ccc(OCC3CO3)cc2)c2ccc(OCC3CO3)cc2)ccc1OCC1CO1` (stereo not given), the “fluorescence, % of triamterene” value is 6.91% [at 95.7 µM].
